The record followed here is PubChem BioAssay (Tox21).

Assay [1] can be described thus: qHTS assay to identify small molecule agonists of the progesterone receptor (PR) signaling pathway - cell viability counter screen (AID 1346799; calls by dose curve; also: nearly all actives have a fitted effect of over 45% in size; also: potency is read from the fitted curve at half-maximal effect). In outline:
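Counter screen for cytotoxicity: compound-treated PR-UAS-bla HEK293T cells (16 hr, 37C, 5% CO2) were assayed with CellTiter-Glo, luminescence measured after 30 min at room temperature.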
A general note: Quantitative high-throughput screening tests each substance at several concentrations.

A short description of assay [2]: qHTS assay to identify small molecule antagonists of the TGF-beta/Smad signaling pathway - cell viability counter screen (AID 1346824). Also: nearly all actives have a fitted effect of over 50% in size. Also: potency is read from the fitted curve at half-maximal effect. In outline:
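SBE-bla HEK 293T cells, incubated overnight, then compound plus 0.25 ng/mL TGF-beta1 (stock added) for 5 hr at 37 C. Viability was read in the same wells by CellTiter-Glo luminescence after 30 min at room temperature.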

A short description of assay [3]: qHTS assay to identify small molecule agonists of the TGF-beta/Smad signaling pathway - cell viability counter screen (AID 1346829). Also: nearly all actives have a fitted effect of over 45% in size. Also: potency is read from the fitted curve at half-maximal effect. As to activity change, negative = cytotoxicity: top concentration of the series differs between compounds. The method, boiled down:
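Luminescence from CellTiter-Glo, read after a 30 min room-temperature incubation, gives cell viability of SBE-bla HEK 293T cells treated 5 hr with compounds at 37 C.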

Assay [4] can be described thus: qHTS assay to identify small molecule agonists of the TGF-beta/Smad signaling pathway (AID 1346859; active = well fitted activation curve with a large enough effect in the signal ratio in the repeat runs, not every such curve was filed as active; the % refers to the signal ratio; also: series mostly up to about 77 µM). In outline:
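Smad-responsive beta-lactamase reporter cells (HEK 293T) received compounds from DMSO stocks after overnight attachment, were incubated 5 hr, then treated 2 hr with FRET substrate before dual-emission fluorescence measurement (405 nm excitation).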

Assay [5] concerns the target Thyrotropin-releasing hormone receptor (Homo sapiens) (UniProt P34981). As to the kind of experiment: qHTS assay to identify small molecule antagonists of the thyrotropin-releasing hormone receptor (TRHR) signaling pathway (AID 1346877; active = well fitted inhibition curve with a large enough effect in the repeat runs, not every such curve was filed as active; also: series mostly up to about 51 µM). The method, boiled down: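 Intracellular calcium fluorescence, read kinetically every second over 3 min, reports TRH-evoked signalling in HEK293 cells carrying TRHR. Test compounds were added 5 min ahead of a 1 nM TRH challenge.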

Assay [6] shares this target. The assay can be described thus: qHTS assay to identify small molecule agonists of the thyrotropin-releasing hormone receptor (TRHR) signaling pathway (AID 1346891; calls by dose curve;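 also: HEK293 cells expressing TRHR with calcium dye readout; series mostly up to about 58 µM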). The method, boiled down:
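Agonist-mode calcium mobilisation screen: TRHR-transfected HEK293 cells cultured overnight (18 h), dye-loaded for 2 h at 37 °C, exposed to compounds, and monitored by fluorescence for 3 min.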

Assay [7] in a line: Human pregnane X receptor (PXR) small molecule agonists, qHTS cell viability counter screen (AID 1346977). Also: nearly all actives have a fitted effect of over 50% in size. Also: potency is read from the fitted curve at half-maximal effect. In outline: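 Measures live-cell protease fluorescence (CellTiter-Fluor) in PXR-Luc HepG2 cells treated 24hr with compounds at 37C. Cells had 5hr to attach before pin transfer of DMSO solutions.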
Assay [8] is described as follows: Caspase-3/7 induction in HepG2 cells by small molecules, qHTS assay (AID 1346978). Also: nearly all actives have a fitted effect of over 15% in size. Also: potency is read from the fitted curve at half-maximal effect. In outline: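 Wild-type HepG2 cells, 2,000/well, settled 5 hr at 37 C and 5% CO2, then compound-treated for 17 hr; caspase-3/7 activity read by luminescent Caspase-Glo 3/7 after 30 min at room temperature.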
Assay [9] is described as follows: Caspase-3/7 induction in CHO-K1 cells by small molecules, qHTS cell viability counter screen (AID 1346979). Also: nearly all actives have a fitted effect of over 35% in size. Also: potency is read from the fitted curve at half-maximal effect. In outline: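 In the same wells as the caspase read, viability of compound-treated wild-type CHO-K1 cells was assessed using CellTiter-Fluor, added after 16hr at 37C and measured by fluorescence following 1hr further incubation.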

A number with no mark means an inactive call. Records with an inconclusive call do not appear. Calls of active or inactive are those of the source. Unless noted, calls follow the shape of the dose curve; as a rule, active = well fitted curve in the direction sought with a large enough effect in the repeat runs; inconclusive = weak or mixed curves; inactive = no such curve, though single readings can be large; an effect the other way counts as inactive or inconclusive.
% is scaled to controls: 0 for no effect and ±100 for the full control effect.

Thyrotropin-releasing hormone receptor (Homo sapiens), sequence (P34981 whole entry, looked up): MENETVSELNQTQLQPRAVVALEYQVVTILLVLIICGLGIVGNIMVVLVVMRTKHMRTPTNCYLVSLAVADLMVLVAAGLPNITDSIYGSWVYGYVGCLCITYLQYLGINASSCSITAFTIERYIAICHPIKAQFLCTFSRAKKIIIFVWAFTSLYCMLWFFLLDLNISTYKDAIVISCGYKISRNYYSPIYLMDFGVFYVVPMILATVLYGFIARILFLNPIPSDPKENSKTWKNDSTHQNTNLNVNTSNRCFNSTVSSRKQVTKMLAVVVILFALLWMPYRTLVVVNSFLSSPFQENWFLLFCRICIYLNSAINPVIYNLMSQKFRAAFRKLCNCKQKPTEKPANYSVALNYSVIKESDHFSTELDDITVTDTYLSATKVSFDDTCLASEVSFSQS

As to `Cc1ccc2n[nH]nc2c1`, the Potency entry in [1], in [2], in [3], in [5], in [6] and in assay [7] was “inactive” throughout. For the same compound, the Potency result in assay [8] and in assay [9] was “inactive” in each case. For the same compound, the compound was called inactive in assay [4].
Turning to `Nc1ccc(Cl)c([N+](=O)[O-])c1`, the Potency entry in assay [1], in [2], in [3], in assay [5], in assay [6] and in assay [7] was “inactive” in each case. The Potency result in assay [8] is “inactive”. For the same compound, in assay [4], the call was inactive. The Potency in assay [9] is 54.5 µM (active).
In the case of `Cc1ccc2nc(-c3ccc(N)cc3)sc2c1S(=O)(=O)O`, the Potency result in assay [1], in [2], in assay [3], in assay [5], in assay [6] and in assay [7] was “inactive” each time. Besides, the Potency entry in assay [8] and in [9] was “inactive” in each case.
`CCOC(=O)C1=NN(c2ccc(Cl)cc2Cl)C(C)(C(=O)OCC)C1` (stereo not given): the Potency result in [1], in assay [2], in assay [3], in assay [5], in [6] and in assay [7] was “inactive” in each case. Besides, the Potency entry in [8] and in [9] was “inactive” throughout. In [4], the outcome was inactive.
Consider `C/C(=N\[Si](C)(C)C)O[Si](C)(C)C`, for which the Potency entry in assay [1], in assay [2], in [3], in assay [5], in assay [6] and in [7] was “inactive” throughout. Moreover, the Potency result in [8] and in assay [9] was “inactive” each time. Besides, the outcome in assay [4] was inactive.
In the case of `CCCCCCCCc1ccc(Nc2ccc(CCCCCCCC)cc2)cc1`, the Potency entry in [1], in assay [2], in assay [3], in [5], in [6] and in assay [7] was “inactive” each time. In addition, the Potency result in assay [8] and in assay [9] was “inactive” throughout. Further, the outcome in [4] was inactive.
`Cc1cccc2c1ccc1ccccc12`: the Potency result in assay [1], in assay [2], in assay [3], in assay [5], in [7] and in assay [8] was “inactive” each time. The Potency result in [9] is “inactive”. Also, the call in assay [4] was inactive.
As for `C=C[Si](C)(C)Cl`, the activity change, negative = cytotoxicity in assay [1] was -13.4% [at 8.39 µM]; in assay [3], 9.12% [at 6.97 µM]; in assay [7] it was 1.3% [at 8.39 µM]; in assay [9] it was 6.64% [at 8.39 µM]. In assay [2], the viability change, negative = cytotoxic is 9.11% [at 6.97 µM]. The activation in assay [4] was 0.312% [at 6.97 µM]; in assay [6], 0.0082% [at 5.23 µM]. Besides, in [5], the activity, negative = inhibition was 2.56% [at 4.65 µM]. The caspase activation in assay [8] is -0.0006% [at 8.39 µM].
Consider `COc1cc(C(C)C)ccc1C`, for which the activity change, negative = cytotoxicity in [1] was -8.49% [at 19 µM]; in assay [3] it was 6.13% [at 15.8 µM]; in assay [7] it was 1.46% [at 19 µM]; in assay [9] it was -7.98% [at 19 µM]. Further, in assay [2], the viability change, negative = cytotoxic was -0.209% [at 15.8 µM]. For the same compound, the activation was 5.38% [at 15.8 µM] in assay [4] and 0.0321% [at 11.8 µM] in [6]. In addition, the activity, negative = inhibition in [5] is -0.302% [at 10.5 µM]. For the same compound, the caspase activation in assay [8] is 0.0291% [at 19 µM].
Regarding `COc1cccc(-c2ccc(/C=C\CN3CCCCCC3)cc2Cl)c1`, the Potency result in assay [1], in assay [2], in assay [3] and in [5] was “inactive” in each case. Further, the compound was classed as inactive in [4]. Also, in assay [7], the Potency is 48.3 µM (active).
For `Oc1ccc(C2(c3ccc(O)c(C4CCCCC4)c3)CCCCC2)cc1C1CCCCC1`, the Potency in assay [1] is 27.3 µM (active); in [2], 43.6 µM (active); in assay [3], 49 µM (active); in assay [7], 19.3 µM (active); in [8], 24.3 µM (active); in [9], 13.7 µM (active). Moreover, the Potency entry in assay [5] and in assay [6] was “inactive” each time.
Regarding `O=C(O)C[C@H](O)C[C@H](O)/C=C/c1c(C2CC2)nc2ccccc2c1-c1ccc(F)cc1`, the Potency in [1] was 0.651 µM (active); in [8], 10.3 µM (active). For the same compound, in assay [2], the viability change, negative = cytotoxic is 0.256% [at 15.8 µM]. The activity change, negative = cytotoxicity in assay [3] is 3.76% [at 15.8 µM]; in assay [7], -7.27% [at 19 µM]. Further, the activation in assay [4] is -0.423% [at 15.8 µM]. Moreover, the activity, negative = inhibition in assay [5] is 1.91% [at 10.5 µM].
Consider `CCCCNc1ccc(NCCCC)c2c1C(=O)c1ccccc1C2=O`, for which the figures for the activity change, negative = cytotoxicity in assay [1], in assay [3] and in assay [7] were -18.3% [at 19 µM], 2.74% [at 15.8 µM] and -9.38% [at 19 µM], respectively. Moreover, the viability change, negative = cytotoxic in assay [2] is 4.33% [at 15.8 µM]. In assay [4], the activation was 0.206% [at 15.8 µM]. Besides, the activity, negative = inhibition in assay [5] was 0.3% [at 10.5 µM]. Further, the caspase activation in assay [8] is -1.98% [at 19 µM]. Further, the Potency in assay [9] is 13 µM (active).
As to `CC(C=O)c1ccccc1` (stereo not given), the Potency result in [1], in assay [2], in assay [3], in [5], in assay [7] and in assay [8] was “inactive” in each case. Moreover, the Potency result in [9] is “inactive”. The call in [4] was inactive.
`[Cl][Dy]([Cl])[Cl]`: the Potency result in assay [1], in assay [2], in [3], in assay [5], in assay [6] and in assay [7] was “inactive” each time. For the same compound, the Potency entry in assay [8] and in assay [9] was “inactive” in each case. In addition, in assay [4], the result was inactive.
